Test results as given in the supplement of paper PMC11732987, “Enantioselective OTUD7B fragment discovery through chemoproteomics screening and high-throughput optimisation” (Communications Chemistry, 2025).
Values without a mark were called inactive.

What was measured:
Assay in all cases: log2 ratio of Biotin-Ahx-Ub-VS probe labelling (fragment/DMSO); higher = less target engagement (more negative = stronger competition), active = hit call of the paper (q ≤ 0.05, log2 ratio ≤ -1)
Details in all cases: compound concentration: 200 uM; treatment time: 3 h
USP19 = target: T1, USP19 (UniProt O94966)
T1 sequence (whole entry): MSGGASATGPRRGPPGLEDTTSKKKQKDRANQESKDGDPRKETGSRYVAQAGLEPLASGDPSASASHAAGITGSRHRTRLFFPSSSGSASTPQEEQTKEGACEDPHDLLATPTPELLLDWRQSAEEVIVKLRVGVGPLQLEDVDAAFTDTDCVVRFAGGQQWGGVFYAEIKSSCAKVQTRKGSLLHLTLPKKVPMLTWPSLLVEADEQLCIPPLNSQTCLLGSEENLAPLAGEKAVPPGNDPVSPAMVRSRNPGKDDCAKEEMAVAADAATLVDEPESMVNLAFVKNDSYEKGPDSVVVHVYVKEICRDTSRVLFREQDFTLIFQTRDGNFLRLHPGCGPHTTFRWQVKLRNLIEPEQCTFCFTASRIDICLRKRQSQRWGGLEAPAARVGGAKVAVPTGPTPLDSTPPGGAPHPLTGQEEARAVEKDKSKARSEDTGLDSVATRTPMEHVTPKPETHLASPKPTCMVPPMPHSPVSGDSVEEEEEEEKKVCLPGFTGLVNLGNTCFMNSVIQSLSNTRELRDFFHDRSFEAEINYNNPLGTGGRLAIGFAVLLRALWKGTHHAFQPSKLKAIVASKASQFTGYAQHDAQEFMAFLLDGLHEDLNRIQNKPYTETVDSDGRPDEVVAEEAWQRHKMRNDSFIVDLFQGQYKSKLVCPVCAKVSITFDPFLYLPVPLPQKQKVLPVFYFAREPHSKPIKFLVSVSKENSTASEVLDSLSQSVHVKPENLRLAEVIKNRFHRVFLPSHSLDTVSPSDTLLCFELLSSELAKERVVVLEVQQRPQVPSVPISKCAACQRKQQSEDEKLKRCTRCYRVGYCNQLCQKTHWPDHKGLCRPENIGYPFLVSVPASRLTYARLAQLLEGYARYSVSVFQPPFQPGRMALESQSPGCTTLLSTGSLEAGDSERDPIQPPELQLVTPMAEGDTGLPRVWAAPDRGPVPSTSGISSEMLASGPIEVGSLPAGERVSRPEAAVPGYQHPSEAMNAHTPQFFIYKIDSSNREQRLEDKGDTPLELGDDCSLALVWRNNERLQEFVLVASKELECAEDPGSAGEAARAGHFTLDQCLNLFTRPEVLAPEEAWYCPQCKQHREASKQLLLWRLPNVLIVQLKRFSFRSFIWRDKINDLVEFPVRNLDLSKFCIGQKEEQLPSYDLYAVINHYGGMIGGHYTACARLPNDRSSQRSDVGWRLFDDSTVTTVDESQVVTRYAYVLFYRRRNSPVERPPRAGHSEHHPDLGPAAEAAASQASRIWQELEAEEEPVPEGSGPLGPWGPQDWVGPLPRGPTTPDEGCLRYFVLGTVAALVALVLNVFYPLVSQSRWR
Method in brief: (§1)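 HEK293T lysate (495 µg per sample, in Tris/CHAPS/IGEPAL buffer with protease inhibitors) was exposed in triplicate for 3 h to fragment at 200 µM or to vehicle, then to Biotin-Ahx-Ub-VS at 0.5 µM final for 1 h. Labelled DUBs were enriched on NeutrAvidin, digested with LysC and trypsin, and analysed by diaPASEF LC-MS/MS. Spectronaut label-free quantities were normalised to the global median, and values are average log2 ratios of fragment over vehicle from an unpaired t-test. Only proteins with ≥2 unique peptides were used.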

USP24 = USP24 (UniProt Q9UPU5)
USP24, sequence (Q9UPU5 whole entry): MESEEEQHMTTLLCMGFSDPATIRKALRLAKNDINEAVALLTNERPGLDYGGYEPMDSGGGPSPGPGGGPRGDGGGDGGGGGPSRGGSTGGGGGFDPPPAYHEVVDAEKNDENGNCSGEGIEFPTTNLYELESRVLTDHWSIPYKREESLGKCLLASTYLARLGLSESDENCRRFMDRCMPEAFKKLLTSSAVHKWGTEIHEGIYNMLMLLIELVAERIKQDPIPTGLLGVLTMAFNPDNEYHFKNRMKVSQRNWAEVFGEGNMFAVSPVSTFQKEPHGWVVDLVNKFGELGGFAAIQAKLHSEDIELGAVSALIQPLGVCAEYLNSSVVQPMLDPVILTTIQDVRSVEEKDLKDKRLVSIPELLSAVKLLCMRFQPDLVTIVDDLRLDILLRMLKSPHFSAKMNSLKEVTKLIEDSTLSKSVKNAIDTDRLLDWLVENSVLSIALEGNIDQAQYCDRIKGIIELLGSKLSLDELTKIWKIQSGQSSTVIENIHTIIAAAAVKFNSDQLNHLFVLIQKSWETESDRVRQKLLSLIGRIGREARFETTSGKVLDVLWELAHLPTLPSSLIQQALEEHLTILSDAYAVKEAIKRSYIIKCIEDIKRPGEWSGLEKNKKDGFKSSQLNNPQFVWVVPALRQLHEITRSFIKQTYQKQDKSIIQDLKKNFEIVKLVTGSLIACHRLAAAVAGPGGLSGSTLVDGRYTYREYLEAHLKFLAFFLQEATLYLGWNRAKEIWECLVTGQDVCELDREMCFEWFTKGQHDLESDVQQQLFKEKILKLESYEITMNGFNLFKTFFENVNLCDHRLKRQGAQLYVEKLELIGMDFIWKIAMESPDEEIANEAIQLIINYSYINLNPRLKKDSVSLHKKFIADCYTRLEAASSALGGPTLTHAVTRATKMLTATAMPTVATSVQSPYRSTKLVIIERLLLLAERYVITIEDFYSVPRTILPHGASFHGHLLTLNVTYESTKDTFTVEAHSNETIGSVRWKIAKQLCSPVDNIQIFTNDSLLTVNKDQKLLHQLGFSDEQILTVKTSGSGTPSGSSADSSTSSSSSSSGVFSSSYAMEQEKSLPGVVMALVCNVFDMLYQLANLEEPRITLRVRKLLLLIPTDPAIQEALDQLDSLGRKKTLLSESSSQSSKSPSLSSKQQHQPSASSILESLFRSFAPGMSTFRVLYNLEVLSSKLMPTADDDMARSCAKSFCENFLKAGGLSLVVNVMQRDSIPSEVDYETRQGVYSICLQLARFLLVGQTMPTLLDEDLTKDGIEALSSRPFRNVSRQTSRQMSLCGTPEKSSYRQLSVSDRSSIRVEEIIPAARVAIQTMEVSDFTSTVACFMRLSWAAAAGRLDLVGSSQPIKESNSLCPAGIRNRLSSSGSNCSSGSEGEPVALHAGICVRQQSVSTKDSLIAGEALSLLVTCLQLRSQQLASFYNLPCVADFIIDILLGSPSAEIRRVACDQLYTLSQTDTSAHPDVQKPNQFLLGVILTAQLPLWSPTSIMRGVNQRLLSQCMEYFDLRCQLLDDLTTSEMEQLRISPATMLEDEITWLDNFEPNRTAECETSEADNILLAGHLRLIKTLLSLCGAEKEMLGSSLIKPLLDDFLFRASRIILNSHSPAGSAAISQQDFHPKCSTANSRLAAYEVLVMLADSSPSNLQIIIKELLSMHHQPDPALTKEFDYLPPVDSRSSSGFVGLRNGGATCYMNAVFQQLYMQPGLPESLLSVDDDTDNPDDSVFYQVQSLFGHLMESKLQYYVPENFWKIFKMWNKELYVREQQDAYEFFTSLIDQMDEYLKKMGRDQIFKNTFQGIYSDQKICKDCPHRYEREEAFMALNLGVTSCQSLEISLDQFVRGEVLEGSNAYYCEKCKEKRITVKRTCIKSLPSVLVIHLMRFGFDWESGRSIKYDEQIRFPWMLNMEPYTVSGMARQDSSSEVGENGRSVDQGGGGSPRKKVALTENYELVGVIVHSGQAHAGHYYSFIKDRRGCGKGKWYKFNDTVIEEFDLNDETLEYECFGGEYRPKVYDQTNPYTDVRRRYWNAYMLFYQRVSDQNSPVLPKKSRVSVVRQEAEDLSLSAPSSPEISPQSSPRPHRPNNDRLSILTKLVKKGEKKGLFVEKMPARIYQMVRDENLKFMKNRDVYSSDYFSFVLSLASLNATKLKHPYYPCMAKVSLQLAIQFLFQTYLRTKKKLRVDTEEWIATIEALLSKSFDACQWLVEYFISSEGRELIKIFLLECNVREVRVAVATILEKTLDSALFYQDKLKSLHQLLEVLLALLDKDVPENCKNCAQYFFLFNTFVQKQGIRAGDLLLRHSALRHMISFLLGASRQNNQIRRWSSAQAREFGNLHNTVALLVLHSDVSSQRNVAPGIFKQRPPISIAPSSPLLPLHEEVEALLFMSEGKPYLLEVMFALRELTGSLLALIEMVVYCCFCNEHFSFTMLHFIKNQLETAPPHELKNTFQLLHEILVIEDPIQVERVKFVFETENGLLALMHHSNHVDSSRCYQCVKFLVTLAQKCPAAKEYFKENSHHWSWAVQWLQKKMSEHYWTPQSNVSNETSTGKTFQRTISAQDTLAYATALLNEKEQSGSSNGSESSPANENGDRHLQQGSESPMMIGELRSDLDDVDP
Method in brief: as §1

USP25 = target: T2, USP25 (UniProt Q9UHP3)
T2 sequence (whole entry): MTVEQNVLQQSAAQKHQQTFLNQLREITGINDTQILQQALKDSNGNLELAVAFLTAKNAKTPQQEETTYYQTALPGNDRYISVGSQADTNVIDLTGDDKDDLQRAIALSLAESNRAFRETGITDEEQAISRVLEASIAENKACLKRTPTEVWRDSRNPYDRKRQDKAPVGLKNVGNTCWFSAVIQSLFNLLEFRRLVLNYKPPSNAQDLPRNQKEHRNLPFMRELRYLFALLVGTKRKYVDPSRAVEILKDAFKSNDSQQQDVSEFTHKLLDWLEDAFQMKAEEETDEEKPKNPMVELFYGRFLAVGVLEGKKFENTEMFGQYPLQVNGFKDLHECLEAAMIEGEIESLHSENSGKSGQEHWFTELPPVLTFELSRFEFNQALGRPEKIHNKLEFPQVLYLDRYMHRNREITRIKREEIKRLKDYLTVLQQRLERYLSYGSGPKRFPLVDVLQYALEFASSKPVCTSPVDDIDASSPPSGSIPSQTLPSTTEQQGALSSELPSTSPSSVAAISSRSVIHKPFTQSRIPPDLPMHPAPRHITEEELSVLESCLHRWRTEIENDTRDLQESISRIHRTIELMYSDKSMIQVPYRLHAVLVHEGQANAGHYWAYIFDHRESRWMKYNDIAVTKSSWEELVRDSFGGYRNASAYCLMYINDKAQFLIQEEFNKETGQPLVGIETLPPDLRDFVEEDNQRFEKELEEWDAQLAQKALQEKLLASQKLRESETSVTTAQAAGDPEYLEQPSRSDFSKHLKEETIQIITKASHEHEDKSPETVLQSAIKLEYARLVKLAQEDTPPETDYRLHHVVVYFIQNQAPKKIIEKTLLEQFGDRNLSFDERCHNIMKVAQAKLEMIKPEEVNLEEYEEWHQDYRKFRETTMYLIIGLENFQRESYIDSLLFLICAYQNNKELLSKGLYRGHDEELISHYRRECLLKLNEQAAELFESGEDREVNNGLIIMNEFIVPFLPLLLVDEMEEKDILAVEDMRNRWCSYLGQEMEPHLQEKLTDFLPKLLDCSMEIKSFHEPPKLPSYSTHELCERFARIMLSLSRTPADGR
Method in brief: as §1

USP28 = target: T3, USP28 (UniProt Q96RU2)
T3 sequence (whole entry): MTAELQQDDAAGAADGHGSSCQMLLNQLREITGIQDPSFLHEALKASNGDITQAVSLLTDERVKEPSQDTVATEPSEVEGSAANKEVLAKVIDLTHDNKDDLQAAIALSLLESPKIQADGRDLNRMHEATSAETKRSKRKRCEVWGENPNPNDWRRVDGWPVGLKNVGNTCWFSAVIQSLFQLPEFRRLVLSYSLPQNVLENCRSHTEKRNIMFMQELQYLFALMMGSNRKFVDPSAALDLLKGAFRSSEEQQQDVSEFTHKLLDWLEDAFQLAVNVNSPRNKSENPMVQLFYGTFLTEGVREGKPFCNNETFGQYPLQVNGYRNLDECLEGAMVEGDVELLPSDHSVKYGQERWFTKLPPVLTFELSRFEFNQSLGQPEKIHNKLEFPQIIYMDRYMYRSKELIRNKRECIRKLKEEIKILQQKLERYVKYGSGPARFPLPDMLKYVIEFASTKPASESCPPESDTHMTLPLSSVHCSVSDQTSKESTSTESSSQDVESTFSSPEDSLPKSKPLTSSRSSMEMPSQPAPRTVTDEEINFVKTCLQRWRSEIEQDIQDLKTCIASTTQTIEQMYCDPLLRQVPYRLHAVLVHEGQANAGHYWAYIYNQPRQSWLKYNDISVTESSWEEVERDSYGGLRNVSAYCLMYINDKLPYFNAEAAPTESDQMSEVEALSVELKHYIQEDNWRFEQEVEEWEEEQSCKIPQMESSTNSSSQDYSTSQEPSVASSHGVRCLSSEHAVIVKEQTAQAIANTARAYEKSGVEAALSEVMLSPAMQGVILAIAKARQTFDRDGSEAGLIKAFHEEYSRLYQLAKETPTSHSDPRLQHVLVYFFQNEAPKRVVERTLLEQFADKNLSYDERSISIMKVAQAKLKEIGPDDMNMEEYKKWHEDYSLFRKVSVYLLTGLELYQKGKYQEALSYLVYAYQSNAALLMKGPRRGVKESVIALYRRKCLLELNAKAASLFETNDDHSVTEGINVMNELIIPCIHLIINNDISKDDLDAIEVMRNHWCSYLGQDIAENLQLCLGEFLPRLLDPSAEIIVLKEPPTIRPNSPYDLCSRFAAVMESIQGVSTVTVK
Method in brief: as §1

O=C(CCl)N1CC=C(c2c[nH]c3ccccc23)CC1
log2 ratio of Biotin-Ahx-Ub-VS probe labelling (USP19): -1.72 (active) | log2 ratio of Biotin-Ahx-Ub-VS probe labelling (USP24): -1.48 (active) | log2 ratio of Biotin-Ahx-Ub-VS probe labelling (USP25): -0.457 | log2 ratio of Biotin-Ahx-Ub-VS probe labelling (USP28): -1.1 (active)
